Results on one molecule are retold here after ChEMBL document CHEMBL2218924, “A broad activity screen in support of a chemogenomic map for kinase signalling research and drug discovery” (Biochem J, 2013).

As usually defined, the residual activity is the signal under treatment as a percentage of the control signal.

In test [1] the target is T1, Ephrin type-A receptor 3 (Homo sapiens) (UniProt P29320).
T1 sequence (whole entry): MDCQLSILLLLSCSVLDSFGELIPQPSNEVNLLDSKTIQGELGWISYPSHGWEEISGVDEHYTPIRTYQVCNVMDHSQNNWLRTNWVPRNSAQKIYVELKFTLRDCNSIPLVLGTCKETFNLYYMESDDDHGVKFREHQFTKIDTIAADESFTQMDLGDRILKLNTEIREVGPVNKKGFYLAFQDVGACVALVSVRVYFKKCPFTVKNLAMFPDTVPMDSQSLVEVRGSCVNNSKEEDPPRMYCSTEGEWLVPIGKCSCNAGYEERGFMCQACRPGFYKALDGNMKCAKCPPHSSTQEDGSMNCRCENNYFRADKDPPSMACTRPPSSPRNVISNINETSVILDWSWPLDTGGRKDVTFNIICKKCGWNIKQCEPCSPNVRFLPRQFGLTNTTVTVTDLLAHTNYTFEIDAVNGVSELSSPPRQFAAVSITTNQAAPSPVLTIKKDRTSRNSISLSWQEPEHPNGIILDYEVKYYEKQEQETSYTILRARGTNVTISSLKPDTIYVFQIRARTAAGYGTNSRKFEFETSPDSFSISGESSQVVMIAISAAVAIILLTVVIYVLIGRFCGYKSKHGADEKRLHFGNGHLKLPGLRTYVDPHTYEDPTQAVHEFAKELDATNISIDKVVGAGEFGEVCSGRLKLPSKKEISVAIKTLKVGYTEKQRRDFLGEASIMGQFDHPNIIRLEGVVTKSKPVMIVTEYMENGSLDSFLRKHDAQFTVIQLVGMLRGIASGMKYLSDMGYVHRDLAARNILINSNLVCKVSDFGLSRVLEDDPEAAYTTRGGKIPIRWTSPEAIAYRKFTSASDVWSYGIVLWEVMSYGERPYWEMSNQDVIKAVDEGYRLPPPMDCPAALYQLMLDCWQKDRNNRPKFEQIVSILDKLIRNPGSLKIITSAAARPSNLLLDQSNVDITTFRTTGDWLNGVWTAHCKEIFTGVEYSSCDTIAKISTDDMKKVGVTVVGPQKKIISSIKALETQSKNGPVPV
To be noted: at 10 µM.

In test [2] the target is Ephrin type-A receptor 4 (Homo sapiens) (UniProt P54764). To be noted: at 1 µM.
Test [3] has the same target. Particulars: at 10 µM.
Test [4] deals with Ephrin type-A receptor 5 (Homo sapiens) (UniProt P54756). Particulars: at 1 µM.
For test [5] the target is unchanged. To be noted: at 10 µM.
Test [6] concerns the target Ephrin type-A receptor 7 (Homo sapiens) (UniProt Q15375). Particulars: at 1 µM.
The target is the same in test [7]. To be noted: at 10 µM.
In test [8] the target is T2, Ephrin type-A receptor 8 (Homo sapiens) (UniProt P29322).
T2 sequence (whole entry): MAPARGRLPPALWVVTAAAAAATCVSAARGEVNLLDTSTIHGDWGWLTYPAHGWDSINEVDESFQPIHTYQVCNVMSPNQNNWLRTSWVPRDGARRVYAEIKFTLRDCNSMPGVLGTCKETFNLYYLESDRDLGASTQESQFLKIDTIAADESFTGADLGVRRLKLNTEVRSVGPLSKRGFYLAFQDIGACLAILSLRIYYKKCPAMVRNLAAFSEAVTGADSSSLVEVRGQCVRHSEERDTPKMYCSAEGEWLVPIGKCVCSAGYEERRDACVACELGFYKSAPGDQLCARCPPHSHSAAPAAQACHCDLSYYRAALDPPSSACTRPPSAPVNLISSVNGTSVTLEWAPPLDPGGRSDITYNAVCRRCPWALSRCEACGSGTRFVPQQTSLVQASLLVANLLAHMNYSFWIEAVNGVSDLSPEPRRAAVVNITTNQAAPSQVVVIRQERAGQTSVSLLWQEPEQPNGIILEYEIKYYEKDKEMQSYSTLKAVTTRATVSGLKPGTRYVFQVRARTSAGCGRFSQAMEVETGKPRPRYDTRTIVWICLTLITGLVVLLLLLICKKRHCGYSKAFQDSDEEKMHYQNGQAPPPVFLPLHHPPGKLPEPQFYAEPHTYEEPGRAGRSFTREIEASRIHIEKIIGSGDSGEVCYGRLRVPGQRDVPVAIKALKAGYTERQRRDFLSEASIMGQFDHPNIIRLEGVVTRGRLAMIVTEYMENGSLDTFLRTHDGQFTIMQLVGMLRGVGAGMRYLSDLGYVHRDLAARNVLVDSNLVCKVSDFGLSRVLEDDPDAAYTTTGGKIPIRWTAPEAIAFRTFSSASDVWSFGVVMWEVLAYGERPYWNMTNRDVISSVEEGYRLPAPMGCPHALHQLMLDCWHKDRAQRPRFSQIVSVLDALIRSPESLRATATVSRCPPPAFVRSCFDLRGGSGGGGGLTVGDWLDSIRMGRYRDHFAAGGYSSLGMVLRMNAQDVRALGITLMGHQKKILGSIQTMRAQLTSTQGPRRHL
Particulars: at 1 µM.

The target of test [9] is T2, Ephrin type-A receptor 8 (Homo sapiens). To be noted: at 10 µM.
In test [10] the target is T3, Ephrin type-B receptor 1 (Homo sapiens) (UniProt P54762).
T3 sequence (whole entry): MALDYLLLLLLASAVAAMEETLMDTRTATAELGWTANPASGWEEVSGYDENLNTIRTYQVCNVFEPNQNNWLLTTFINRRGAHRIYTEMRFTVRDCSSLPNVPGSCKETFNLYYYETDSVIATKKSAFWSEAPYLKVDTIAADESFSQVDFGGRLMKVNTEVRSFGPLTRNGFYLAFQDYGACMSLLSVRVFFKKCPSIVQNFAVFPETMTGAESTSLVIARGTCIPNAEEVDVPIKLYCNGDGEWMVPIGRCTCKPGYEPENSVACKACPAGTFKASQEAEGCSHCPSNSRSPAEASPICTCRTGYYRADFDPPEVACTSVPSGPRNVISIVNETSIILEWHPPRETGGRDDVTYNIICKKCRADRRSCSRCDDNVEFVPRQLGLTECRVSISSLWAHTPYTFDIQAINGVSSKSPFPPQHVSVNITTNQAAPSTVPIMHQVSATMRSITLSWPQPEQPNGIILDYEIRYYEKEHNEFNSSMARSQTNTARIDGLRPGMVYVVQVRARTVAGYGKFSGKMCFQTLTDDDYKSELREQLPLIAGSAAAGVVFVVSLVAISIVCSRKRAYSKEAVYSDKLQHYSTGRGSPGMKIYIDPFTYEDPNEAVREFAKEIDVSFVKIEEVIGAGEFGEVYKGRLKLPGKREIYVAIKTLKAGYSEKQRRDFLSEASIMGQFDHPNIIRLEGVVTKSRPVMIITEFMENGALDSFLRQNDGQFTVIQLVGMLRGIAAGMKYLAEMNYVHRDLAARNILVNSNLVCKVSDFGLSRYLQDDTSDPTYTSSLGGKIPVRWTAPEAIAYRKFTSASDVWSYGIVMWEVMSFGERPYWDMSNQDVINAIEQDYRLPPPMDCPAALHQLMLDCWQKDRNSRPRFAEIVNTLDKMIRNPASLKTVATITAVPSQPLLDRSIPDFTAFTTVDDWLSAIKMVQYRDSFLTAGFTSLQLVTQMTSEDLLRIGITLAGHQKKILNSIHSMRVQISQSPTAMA
Particulars: at 1 µM.

Chain of Ephrin type-A receptor 7 (Homo sapiens) (Q15375 28-998 limits assumed): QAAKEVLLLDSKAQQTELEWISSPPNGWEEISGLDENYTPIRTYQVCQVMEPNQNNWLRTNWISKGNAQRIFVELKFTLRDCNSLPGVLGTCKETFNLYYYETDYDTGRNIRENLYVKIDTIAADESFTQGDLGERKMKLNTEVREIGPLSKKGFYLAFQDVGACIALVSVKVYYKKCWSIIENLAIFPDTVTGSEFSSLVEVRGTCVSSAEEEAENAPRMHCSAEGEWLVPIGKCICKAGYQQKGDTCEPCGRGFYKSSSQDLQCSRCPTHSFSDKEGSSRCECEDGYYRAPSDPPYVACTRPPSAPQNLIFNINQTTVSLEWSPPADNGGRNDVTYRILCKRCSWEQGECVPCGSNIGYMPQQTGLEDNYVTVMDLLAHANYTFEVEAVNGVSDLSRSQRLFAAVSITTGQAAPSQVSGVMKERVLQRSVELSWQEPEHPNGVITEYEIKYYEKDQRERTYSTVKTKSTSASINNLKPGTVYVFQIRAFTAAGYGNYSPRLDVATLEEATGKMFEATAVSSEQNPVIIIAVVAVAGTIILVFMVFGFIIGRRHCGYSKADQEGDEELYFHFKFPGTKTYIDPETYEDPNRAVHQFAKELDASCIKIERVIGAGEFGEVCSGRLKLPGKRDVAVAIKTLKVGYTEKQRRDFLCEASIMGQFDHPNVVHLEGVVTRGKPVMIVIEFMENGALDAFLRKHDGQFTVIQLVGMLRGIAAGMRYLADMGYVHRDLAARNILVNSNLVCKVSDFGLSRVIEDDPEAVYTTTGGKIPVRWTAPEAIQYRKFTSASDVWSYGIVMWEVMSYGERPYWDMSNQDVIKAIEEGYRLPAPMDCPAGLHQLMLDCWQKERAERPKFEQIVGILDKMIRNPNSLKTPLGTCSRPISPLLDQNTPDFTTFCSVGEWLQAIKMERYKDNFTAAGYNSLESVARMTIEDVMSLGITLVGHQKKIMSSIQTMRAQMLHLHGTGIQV
Chain of Ephrin type-A receptor 5 (Homo sapiens) (P54756 whole entry): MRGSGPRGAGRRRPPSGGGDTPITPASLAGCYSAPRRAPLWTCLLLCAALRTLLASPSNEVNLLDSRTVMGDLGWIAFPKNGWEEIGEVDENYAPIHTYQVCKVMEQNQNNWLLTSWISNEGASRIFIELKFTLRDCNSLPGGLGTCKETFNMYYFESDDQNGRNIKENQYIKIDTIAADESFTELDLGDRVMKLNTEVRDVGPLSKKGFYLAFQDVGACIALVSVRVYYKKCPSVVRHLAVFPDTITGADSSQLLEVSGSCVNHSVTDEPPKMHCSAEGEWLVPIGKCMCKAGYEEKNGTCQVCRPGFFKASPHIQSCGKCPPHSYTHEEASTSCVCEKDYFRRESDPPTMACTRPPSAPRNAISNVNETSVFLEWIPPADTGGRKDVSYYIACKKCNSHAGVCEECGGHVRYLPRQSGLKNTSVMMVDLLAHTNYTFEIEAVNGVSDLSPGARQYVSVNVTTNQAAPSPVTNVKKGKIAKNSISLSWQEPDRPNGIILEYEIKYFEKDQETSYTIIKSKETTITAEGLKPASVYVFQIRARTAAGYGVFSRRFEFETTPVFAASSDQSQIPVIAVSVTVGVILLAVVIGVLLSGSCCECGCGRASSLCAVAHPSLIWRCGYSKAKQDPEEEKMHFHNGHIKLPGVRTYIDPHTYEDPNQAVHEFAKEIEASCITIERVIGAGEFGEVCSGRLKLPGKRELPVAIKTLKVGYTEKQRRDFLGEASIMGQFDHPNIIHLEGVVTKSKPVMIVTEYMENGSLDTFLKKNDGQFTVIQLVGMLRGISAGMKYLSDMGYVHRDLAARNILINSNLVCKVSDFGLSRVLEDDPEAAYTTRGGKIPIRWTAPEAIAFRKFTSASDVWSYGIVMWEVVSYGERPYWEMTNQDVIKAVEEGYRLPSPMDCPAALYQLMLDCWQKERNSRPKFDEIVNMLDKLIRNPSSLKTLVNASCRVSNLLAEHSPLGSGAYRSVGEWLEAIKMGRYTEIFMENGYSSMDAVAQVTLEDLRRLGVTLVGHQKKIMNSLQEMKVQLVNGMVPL
Chain of Ephrin type-A receptor 4 (Homo sapiens) (P54764 whole entry): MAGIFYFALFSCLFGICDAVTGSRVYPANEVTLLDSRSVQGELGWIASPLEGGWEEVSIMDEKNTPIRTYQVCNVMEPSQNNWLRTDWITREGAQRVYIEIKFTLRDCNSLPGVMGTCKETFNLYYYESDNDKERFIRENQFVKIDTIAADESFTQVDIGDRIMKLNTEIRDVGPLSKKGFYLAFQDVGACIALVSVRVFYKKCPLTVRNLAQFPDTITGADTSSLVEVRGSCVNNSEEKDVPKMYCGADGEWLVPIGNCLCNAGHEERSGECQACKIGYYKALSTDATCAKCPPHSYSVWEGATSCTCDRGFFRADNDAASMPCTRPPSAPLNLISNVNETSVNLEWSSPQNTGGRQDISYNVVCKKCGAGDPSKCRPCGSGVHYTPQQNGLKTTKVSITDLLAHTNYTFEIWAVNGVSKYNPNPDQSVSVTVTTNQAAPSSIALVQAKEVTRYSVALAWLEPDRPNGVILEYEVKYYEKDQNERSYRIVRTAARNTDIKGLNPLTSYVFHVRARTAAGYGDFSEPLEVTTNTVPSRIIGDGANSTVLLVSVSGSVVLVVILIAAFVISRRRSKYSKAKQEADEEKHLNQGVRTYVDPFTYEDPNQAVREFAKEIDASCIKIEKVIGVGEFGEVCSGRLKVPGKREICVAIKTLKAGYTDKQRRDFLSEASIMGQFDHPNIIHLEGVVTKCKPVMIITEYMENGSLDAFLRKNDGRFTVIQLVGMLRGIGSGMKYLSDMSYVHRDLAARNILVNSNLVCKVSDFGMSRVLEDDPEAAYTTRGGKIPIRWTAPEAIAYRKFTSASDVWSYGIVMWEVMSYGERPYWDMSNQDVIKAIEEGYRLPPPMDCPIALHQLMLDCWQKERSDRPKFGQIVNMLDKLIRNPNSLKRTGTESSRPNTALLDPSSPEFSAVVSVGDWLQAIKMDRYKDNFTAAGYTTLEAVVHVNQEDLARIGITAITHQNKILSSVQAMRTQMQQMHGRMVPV

With `O=C1NC(=O)/C(=C/c2ccc3c(c2)OC(F)(F)O3)S1`, the residual activity in [1] came to 93%; in test [2], 116%; in [3], 105%; in test [4], 115%; in test [5], 103%; in test [6], 89%. Also, the residual activity in [7] worked out at 102%; in test [8] it was 111%; in test [9], 99%; in test [10], 115%.
